SMILES strings stand for the structures. Several values for one entry are separate records, joined by “and”; a condition that tells them apart may be missing. Equal entries are not always repeated. The list shows a part of the results. Activity calls are given as the source filed them. No rule for the calls is given here.

Lethal factor (Bacillus anthracis), sequence (P15917 whole entry, looked up): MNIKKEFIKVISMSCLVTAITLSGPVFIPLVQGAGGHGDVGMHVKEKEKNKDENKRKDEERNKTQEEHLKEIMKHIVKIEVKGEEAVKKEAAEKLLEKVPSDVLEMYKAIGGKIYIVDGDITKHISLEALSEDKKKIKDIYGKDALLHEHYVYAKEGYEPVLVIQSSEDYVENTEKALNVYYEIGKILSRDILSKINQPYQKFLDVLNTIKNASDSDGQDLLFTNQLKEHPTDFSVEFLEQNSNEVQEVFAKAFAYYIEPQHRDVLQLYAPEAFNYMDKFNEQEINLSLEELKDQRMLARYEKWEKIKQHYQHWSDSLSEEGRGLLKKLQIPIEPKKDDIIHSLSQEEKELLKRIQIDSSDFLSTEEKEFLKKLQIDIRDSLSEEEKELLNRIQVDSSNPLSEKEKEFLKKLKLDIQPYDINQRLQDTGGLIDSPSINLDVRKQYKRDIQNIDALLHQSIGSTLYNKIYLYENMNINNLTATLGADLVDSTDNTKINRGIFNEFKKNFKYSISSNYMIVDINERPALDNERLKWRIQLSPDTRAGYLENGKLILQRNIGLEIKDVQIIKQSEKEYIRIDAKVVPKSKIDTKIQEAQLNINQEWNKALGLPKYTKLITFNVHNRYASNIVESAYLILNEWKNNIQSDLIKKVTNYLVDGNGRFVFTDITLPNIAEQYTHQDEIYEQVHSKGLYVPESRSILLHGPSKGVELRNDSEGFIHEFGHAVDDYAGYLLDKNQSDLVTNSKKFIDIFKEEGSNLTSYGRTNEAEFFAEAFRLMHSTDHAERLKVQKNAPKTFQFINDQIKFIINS

The experiment concerns the target Lethal factor (Bacillus anthracis) (UniProt P15917). The experiment is described as follows: anthrax lethal factor cleavage blockers – biochemical, multiplex microsphere, cherry pick 1, confirmation (AID 602142). Conditions: multiplex microsphere protease cleavage assay, LF; at 10 µM; hits give high values.
`CC(=O)c1cccc(NC(=O)N2CCCC2C(=O)NCCc2ccccc2)c1` (stereo unspecified): the inhibition (usually the drop in the measured response relative to a control, in per cent) was 4.9% (inactive).
Turning to `OC(c1ccc(Cl)cc1)C(CN1CCOCC1)c1ccccc1` (stereo unspecified), the inhibition is 3.2% (inactive).
With `Cc1cccc2cc3c(N)c(C(=O)N4CCCc5ccccc54)sc3nc12` the figure was 13.6% (inactive).
As to `Cc1ccccc1NC(=O)c1cc(S(=O)(=O)Nc2cccc(C(=O)O)c2)ccc1Cl`, the inhibition was -0.5% (inactive).
For `COC(=O)CN(c1nc(C)c(Cl)c(OC)n1)S(=O)(=O)c1ccc(C)cc1` the value was 2.2% (inactive).
Turning to `CCCN1C2CCCC1CC(NC(=O)c1cccc(OC)c1)C2` (stereo unspecified), the inhibition was 3.1% (inactive).
With `Brc1ccc2ncnc(NCc3cccnc3)c2c1` the figure was -1.9% (inactive); with `O=C(O)c1cc(S(=O)(=O)NC2CCCc3ccccc32)ccc1O` (stereo unspecified), 1.4% (inactive).
On to `CCCSc1nc2sc3c(c2c(=O)n1-c1ccc(OC)cc1)CCN(C)C3`, for which the inhibition was 4.5% (inactive).
With `COc1cc2cc(CN(CCN3CCCC3)C(=O)Nc3ccccc3Cl)c(=O)[nH]c2cc1OC` the figure was -0.1% (inactive); with `COc1ccccc1-n1c(-c2cc(-c3ccco3)[nH]n2)n[nH]c1=S`, 2.2% (inactive).
For `CN(C(=O)c1ccccn1)c1nnc(-c2ccccn2)s1` the value was -4.3% (inactive).
With `COc1ccc(C2CC(c3cccs3)=NN2c2nc(C)c(C(C)=O)s2)cc1OC` (stereo unspecified) the figure was 10.5% (inactive) and 15.1% (inactive).
Regarding `COCCn1nnnc1C(c1cc2ccc(OC)cc2[nH]c1=O)N1CCc2ccccc2C1` (stereo unspecified), the inhibition was -6.3% (inactive).
With `Cc1onc(-c2ccccc2Cl)c1C(=O)NCCn1ccc2ccccc21` the figure was 4.3% (inactive); with `Cc1cc(S(=O)(=O)NC2CCCC2)ccc1-n1cnnn1`, -3.6% (inactive); with `COc1ccc(C(=O)Nc2nc(-c3ccc(OC)cc3)c(-c3ccc([N+](=O)[O-])cc3)s2)cc1`, 15.9% (inactive).
With `Cc1ccc(C(=O)COc2cccc(NC(=O)c3ccco3)c2)cc1` the figure was -1.8% (inactive); with `CC(=O)Nc1ccc(Oc2ccc3c(c2)C(=O)NC3=O)cc1`, 0.6% (inactive).
In the case of `CCN1CCN(C(C(=O)NC2CCCC2)c2cc3c(cc2[N+](=O)[O-])OCO3)CC1` (stereo unspecified), the inhibition was 1.5% (inactive).
With `CCOc1ccc(NC(=O)CC(Cc2ccc(Cl)cc2)C(=O)O)cc1` (stereo unspecified) the figure was 2.3% (inactive).

These data come from PubChem BioAssay AID602142 (NMMLSC, 2011).
